# Measurements: PubChem BioAssay AID1159580 (chemical genetic matrix, 2015)
# The whole screen tested about 5,500 compounds, of which about 2,000 (36%) were called active. Roughly 18% stayed inconclusive and do not appear here. The list shows a part of the results. Values without a mark were called inactive. Cut-off read from the data, not from the text of the source: active = normalized growth mostly below about 0.91 (no sharp cut-off); inconclusive = no clear call, values can overlap the other calls; inactive = mostly above about 0.92.
# Assay: chemical genetic growth profiling, strain panel (AID 1159580);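 note: tested at 20 µM; growth read once vehicle control cultures reached saturation at 30 °C; 1 = growth at the plate median or of vehicle wells; lower values mean less growth of the strain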
# Settings: growth OD
# [1] = S. cerevisiae deletion strains, locus YDR150W, strain NUM1, hits give low values
# [2] = S. cerevisiae deletion strains, locus YGR078C, strain PAC10, hits give low values
# [3] = S. cerevisiae deletion strains, locus YJR075W, strain HOC1, hits give low values
# [4] = S. cerevisiae deletion strains, locus YNL153C, strain GIM3, hits give low values
# [5] = S. cerevisiae deletion strains, locus YNL322C, strain KRE1, hits give low values
# [6] = S. cerevisiae deletion strains, locus YPL055C, strain LGE1, hits give low values
# [7] = S. cerevisiae deletion strains, locus YPL241C, strain CIN2, hits give low values
# [8] = S. cerevisiae deletion strains, locus YAL013W, strain DEP1, hits give low values
# [9] = S. cerevisiae deletion strains, locus YBR229C, strain ROT2, hits give low values
# [10] = S. cerevisiae deletion strains, locus YDL101C, strain DUN1, hits give low values
# [11] = S. cerevisiae deletion strains, locus YDL134C, strain PPH21, hits give low values
# [12] = S. cerevisiae deletion strains, locus YEL061C, strain CIN8, hits give low values
# [13] = S. cerevisiae deletion strains, locus YHR030C, strain SLT2, hits give low values
# [14] = S. cerevisiae deletion strains, locus YJR043C, strain POL32, hits give low values
# [15] = S. cerevisiae deletion strains, locus YLR039C, strain RIC1, hits give low values
# [16] = S. cerevisiae deletion strains, locus YLR262C, strain YPT6, hits give low values
# [17] = S. cerevisiae deletion strains, locus YMR263W, strain SAP30, hits give low values
# [18] = S. cerevisiae deletion strains, locus YMR307W, strain GAS1, hits give low values
# [19] = S. cerevisiae deletion strains, locus YJL095W, strain BCK1, hits give low values
smiles,measurement,setting,value
C=CC1(C)CC(=O)C2(O)C(C)(O1)C(OC(C)=O)C(O)C1C(C)(C)CCC(O)C12C (stereo unspecified),normalized growth,"S. cerevisiae deletion strains, locus YAL040C, strain CLN3, hits give low values",0.968
same,normalized growth,"S. cerevisiae deletion strains, locus YCL061C, strain MRC1 (second series), hits give low values",0.985
same,normalized growth,[1],1
same,normalized growth,"S. cerevisiae deletion strains, locus YDR363W, strain ESC2, hits give low values",0.969
same,normalized growth,"S. cerevisiae deletion strains, locus YER002W, strain NOP16, hits give low values",0.986
same,normalized growth,[2],0.996
same,normalized growth,[3],0.992
same,normalized growth,[4],1.02
same,normalized growth,"S. cerevisiae deletion strains, locus YNL175C, strain NOP13, hits give low values",1.02
same,normalized growth,"S. cerevisiae deletion strains, locus YNL197C, strain WHI3, hits give low values",0.994
same,normalized growth,"S. cerevisiae deletion strains, locus YNL224C, strain SQS1, hits give low values",0.99
same,normalized growth,[5],0.985
same,normalized growth,"S. cerevisiae deletion strains, locus YOR083W, strain WHI5 (second series), hits give low values",1.01
same,normalized growth,[6],0.994
same,normalized growth,[7],0.998
CSc1nc2ccccc2[nH]1,normalized growth,[8],0.987
same,normalized growth,[9],0.996
same,normalized growth,"S. cerevisiae deletion strains, locus YCL061C, strain MRC1, hits give low values",0.992
same,normalized growth,[10],0.999
same,normalized growth,[11],0.948
same,normalized growth,[1],1.02
same,normalized growth,[12],0.936
same,normalized growth,[2],0.99
same,normalized growth,[13],1.03
same,normalized growth,"S. cerevisiae deletion strains, locus YHR087W, strain rtc3, hits give low values",0.969
same,normalized growth,"S. cerevisiae deletion strains, locus YJL187C, strain SWE1, hits give low values",0.973
same,normalized growth,[14],1
same,normalized growth,[3],0.956
same,normalized growth,"S. cerevisiae deletion strains, locus YKL190W, strain CNB1, hits give low values",0.984
same,normalized growth,[15],1.01
same,normalized growth,"S. cerevisiae deletion strains, locus YLR058C, strain SHM2 (second series), hits give low values",0.983
same,normalized growth,"S. cerevisiae deletion strains, locus YLR085C, strain ARP6, hits give low values",0.895
same,normalized growth,[16],1.01
same,normalized growth,"S. cerevisiae deletion strains, locus YML094W, strain GIM5, hits give low values",0.96
same,normalized growth,"S. cerevisiae deletion strains, locus YMR219W, strain ESC1, hits give low values",0.99
same,normalized growth,[17],1.02
same,normalized growth,[18],0.89
same,normalized growth,[4],1.02
same,normalized growth,"S. cerevisiae deletion strains, locus YNL298W, strain CLA4 (second series), hits give low values",0.95
same,normalized growth,[5],0.977
same,normalized growth,"S. cerevisiae deletion strains, locus YNR030W, strain Alg12, hits give low values",0.923
same,normalized growth,[6],1.03
same,normalized growth,[7],0.944
same,normalized growth,"S. cerevisiae deletion strains, locus YPR135W, strain CTF4, hits give low values",0.973
same,normalized growth,"S. cerevisiae strains, strain wild type, hits give low values",0.981
CSc1nc2cc(Oc3cccc(Cl)c3Cl)c(Cl)cc2[nH]1,normalized growth,[13],0.11 (active)
same,normalized growth,"S. cerevisiae deletion strains, locus YHR079C, strain IRE1, hits give low values",0.119 (active)
same,normalized growth,[19],0.114 (active)
same,normalized growth,"S. cerevisiae deletion strains, locus YJR066W, strain TOR1, hits give low values",0.0117 (active)
same,normalized growth,"S. cerevisiae deletion strains, locus YLR113W, strain HOG1, hits give low values",0.156 (active)
same,normalized growth,"S. cerevisiae deletion strains, locus YNL183C, strain NPR1, hits give low values",0.000876 (active)
same,normalized growth,"S. cerevisiae deletion strains, locus YOR231W, strain MKK1, hits give low values",0.125 (active)
same,normalized growth,"S. cerevisiae deletion strains, locus YPL256C, strain CLN2, hits give low values",0.138 (active)
CCC1(O)CC(OC2CC(N(C)C)C(OC3CC(O)C(OC4CCC(=O)C(C)O4)C(C)O3)C(C)O2)c2c(cc3c(c2O)C(=O)c2c(O)cccc2C3=O)C1C(=O)OC (stereo unspecified),normalized growth,[8],0.986
same,normalized growth,"S. cerevisiae deletion strains, locus YBR021W, strain FUR4, hits give low values",1.07
same,normalized growth,[9],1
same,normalized growth,"S. cerevisiae deletion strains, locus YCL029C, strain bik1, hits give low values",1
same,normalized growth,"S. cerevisiae deletion strains, locus YDL035C, strain GPR1, hits give low values",0.978
same,normalized growth,"S. cerevisiae deletion strains, locus YDL074C, strain BRE1, hits give low values",0.998
same,normalized growth,[10],0.992
same,normalized growth,[11],1.01
same,normalized growth,"S. cerevisiae deletion strains, locus YDL185W, strain tfp1, hits give low values",1.01
same,normalized growth,"S. cerevisiae deletion strains, locus YDL192W, strain arf1, hits give low values",1.01
same,normalized growth,"S. cerevisiae deletion strains, locus YDR101C, strain arx1, hits give low values",1.01
same,normalized growth,[1],1
same,normalized growth,"S. cerevisiae deletion strains, locus YDR162C, strain NBP2, hits give low values",0.981
same,normalized growth,"S. cerevisiae deletion strains, locus YDR318W, strain mcm21, hits give low values",1.01
same,normalized growth,"S. cerevisiae deletion strains, locus YDR388W, hits give low values",1.01
same,normalized growth,"S. cerevisiae deletion strains, locus YDR502C, strain sam2, hits give low values",1
same,normalized growth,[12],1.01
same,normalized growth,"S. cerevisiae deletion strains, locus YER110C, hits give low values",1.01
same,normalized growth,"S. cerevisiae deletion strains, locus YER155C, strain BEM2, hits give low values",1.01
same,normalized growth,"S. cerevisiae deletion strains, locus YER167W, strain BCK2, hits give low values",1.01
same,normalized growth,"S. cerevisiae deletion strains, locus YGL078C, strain dbp3, hits give low values",1.01
same,normalized growth,"S. cerevisiae deletion strains, locus YGL086W, strain mad1, hits give low values",0.992
same,normalized growth,"S. cerevisiae deletion strains, locus YGL248W, strain PDE1, hits give low values",0.981
same,normalized growth,"S. cerevisiae deletion strains, locus YGR135W, strain pre9, hits give low values",1.01
same,normalized growth,"S. cerevisiae deletion strains, locus YGR229C, strain SMI1, hits give low values",0.96
same,normalized growth,"S. cerevisiae deletion strains, locus YGR252W, strain gcn5, hits give low values",1.03
same,normalized growth,[13],1
same,normalized growth,"S. cerevisiae deletion strains, locus YHR079C, strain IRE1 (second series), hits give low values",1.01
same,normalized growth,"S. cerevisiae deletion strains, locus YHR094C, strain hxt1, hits give low values",1.01
same,normalized growth,"S. cerevisiae deletion strains, locus YHR129C, strain ARP1, hits give low values",0.995
same,normalized growth,"S. cerevisiae deletion strains, locus YHR200W, strain rpn10, hits give low values",1.01
same,normalized growth,"S. cerevisiae deletion strains, locus YIL066C, strain RNR3, hits give low values",1
same,normalized growth,"S. cerevisiae deletion strains, locus YIL073C, strain SPO22, hits give low values",1.04
same,normalized growth,"S. cerevisiae deletion strains, locus YIL125W, strain kgd1, hits give low values",1
same,normalized growth,"S. cerevisiae deletion strains, locus YIR030C, strain dcg1, hits give low values",1.01
same,normalized growth,[19],0.983
same,normalized growth,"S. cerevisiae deletion strains, locus YJL134W, strain LCB3, hits give low values",1.01
same,normalized growth,"S. cerevisiae deletion strains, locus YJL168C, strain set2, hits give low values",1.01
same,normalized growth,"S. cerevisiae deletion strains, locus YJL187C, strain SWE1 (second series), hits give low values",0.998
same,normalized growth,[14],0.986
same,normalized growth,[3],0.975
same,normalized growth,"S. cerevisiae deletion strains, locus YKL009W, strain mrt4, hits give low values",1.01
same,normalized growth,"S. cerevisiae deletion strains, locus YKL068W, hits give low values",1
same,normalized growth,"S. cerevisiae deletion strains, locus YKL085W, strain MDH1 (second series), hits give low values",0.993
same,normalized growth,"S. cerevisiae deletion strains, locus YKL085W, strain MDH1, hits give low values",0.993
same,normalized growth,"S. cerevisiae deletion strains, locus YKR001C, strain vps1, hits give low values",1.01
same,normalized growth,[15],0.981
same,normalized growth,"S. cerevisiae deletion strains, locus YLR058C, strain SHM2, hits give low values",1
same,normalized growth,"S. cerevisiae deletion strains, locus YLR102C, strain apc9, hits give low values",1.01
same,normalized growth,[16],0.958
same,normalized growth,"S. cerevisiae deletion strains, locus YLR268W, strain sec22, hits give low values",0.98
same,normalized growth,"S. cerevisiae deletion strains, locus YLR330W, strain CHS5, hits give low values",1
same,normalized growth,"S. cerevisiae deletion strains, locus YLR342W, strain FKS1 (second series), hits give low values",0.976
same,normalized growth,"S. cerevisiae deletion strains, locus YLR371W, strain rom2, hits give low values",1.01
same,normalized growth,"S. cerevisiae deletion strains, locus YLR418C, strain cdc73, hits give low values",1.01
same,normalized growth,"S. cerevisiae deletion strains, locus YML016C, strain PPZ1, hits give low values",0.997
same,normalized growth,"S. cerevisiae deletion strains, locus YML032C, strain rad52, hits give low values",0.893 (active)
same,normalized growth,"S. cerevisiae deletion strains, locus YML124C, strain tub3, hits give low values",0.999
same,normalized growth,"S. cerevisiae deletion strains, locus YMR078C, strain ctf18, hits give low values",1.01
same,normalized growth,"S. cerevisiae deletion strains, locus YMR223W, strain ubp8, hits give low values",1
same,normalized growth,[17],0.998
same,normalized growth,[18],0.601
same,normalized growth,"S. cerevisiae deletion strains, locus YNL067W, strain RPL9B, hits give low values",0.992
same,normalized growth,"S. cerevisiae deletion strains, locus YNL233W, strain BNI4, hits give low values",0.997
same,normalized growth,"S. cerevisiae deletion strains, locus YNL250W, strain rad50, hits give low values",0.999
same,normalized growth,"S. cerevisiae deletion strains, locus YNL271C, strain bni1, hits give low values",1
same,normalized growth,"S. cerevisiae deletion strains, locus YNL298W, strain CLA4, hits give low values",1.02
same,normalized growth,"S. cerevisiae deletion strains, locus YNL307C, strain MCK1, hits give low values",1.01
same,normalized growth,"S. cerevisiae deletion strains, locus YNR052C, strain pop2, hits give low values",0.996
same,normalized growth,"S. cerevisiae deletion strains, locus YOL006C, strain TOP1, hits give low values",0.812
same,normalized growth,"S. cerevisiae deletion strains, locus YOL012C, strain htz1",0.589
same,normalized growth,"S. cerevisiae deletion strains, locus YOL147C, strain pex11, hits give low values",1.01
same,normalized growth,"S. cerevisiae deletion strains, locus YOR061W, strain CKA2, hits give low values",1
same,normalized growth,"S. cerevisiae deletion strains, locus YOR069W, strain VPS5, hits give low values",1
same,normalized growth,"S. cerevisiae deletion strains, locus YOR136W, strain idh2, hits give low values",1
same,normalized growth,"S. cerevisiae deletion strains, locus YOR144C, strain elg1, hits give low values",1
same,normalized growth,"S. cerevisiae deletion strains, locus YOR184W, strain ser1, hits give low values",0.982
same,normalized growth,"S. cerevisiae deletion strains, locus YOR316C, strain cot1, hits give low values",1.01
same,normalized growth,"S. cerevisiae deletion strains, locus YPR119W, strain clb2, hits give low values",1.02
same,normalized growth,"S. cerevisiae deletion strains, locus YPR141C, strain kar3, hits give low values",0.986
same,normalized growth,"S. cerevisiae deletion strains, locus YPR163C, strain tif3, hits give low values",1.02
same,normalized growth,"S. cerevisiae deletion strains, locus YPR167C, strain met16, hits give low values",1
same,normalized growth,"S. cerevisiae deletion strains, strain wtn01, hits give low values",0.983
